Compounds with a hit are over-represented: about 5.7% of the library has one in this group of screens.
KB-V1 cytotox = kills drug-selected multidrug resistant KB-V1 cells; KB-V1 MDR cells viability, CellTiter-Glo, 72 h; Potency, µM (doses to about 46.1 µM), hits mostly cytotoxic; 3.4% of 400,000 active; AID 1347076; note: nearly all actives have a fitted effect of over 60% in size
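Drug-selected KB-V1 cells, grown in DMEM lacking phenol red with 10% FBS, receive compound titrations; after three days at 37 degrees C, surviving cell ATP is quantified by CellTiter-Glo luminescence and responses normalized and curve-fitted.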
HT1080-NT tox = kills 2HG-producing HT-1080-NT fibrosarcoma cells | HT-1080-NT fibrosarcoma viability, CellTiter-Glo ATP luminescence, 48 h | Potency, µM (series often up to 46.1 µM), usual class: cytotoxic | 1.6% of 360,000 active;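 note: NT is the 2HG producing partner of a matched IDH1 knockdown line; nearly all actives have a fitted effect of over 55% in size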
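HT-1080-NT fibrosarcoma cells (2HG-overproducing), 750 cells/well in RPMI with 5% FBS, dosed after 2 h and incubated 48 h at 37C. CellTiter-Glo luminescence normalized to DMSO and no-cell wells; concentration-response curves fitted and classed.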
HT1080 IDH1KD tx = HT-1080 IDH1 knockdown cell toxicity (counter line); HT-1080 IDH1 knockdown viability, ATP luminescence, 48 h; Potency, µM (series often up to 46.1 µM), most hits filed as cytotoxic; 2% of 360,000 active; AID 686971
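Luminescent ATP read-out (CellTiter-Glo, 10 min at room temperature) after 48 h compound exposure at 37 °C gave viability of IDH1-knockdown HT-1080 cells. Activity was normalised to DMSO and cell-free wells, then fitted as concentration-response curves.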
KB-3-1 tox = KB-3-1 parental cell cytotoxicity | KB-3-1 viability, CellTiter-Glo ATP luminescence, 72 h | Potency, µM (titrated, usually from 46.1 µM), actives largely listed as cytotoxic | 1.4% of 400,000 active | AID 1347075; note: nearly all actives have a fitted effect of over 60% in size
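Parental KB-3-1 adenocarcinoma cells in phenol-red-free DMEM with 10% FBS were pin-treated with compounds at several concentrations, incubated 72 h at 37 °C, and viability read by CellTiter-Glo luminescence; concentration-effect curves were fitted after normalization.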
A number is an active result; - = inactive; ? = inconclusive; . = no result given; ! = not confirmed by another sample; [ ] = remark or other dose. Calls come from the whole dose curve; as a rule, active = well fitted curve in the direction sought with a large enough effect; inconclusive = small, poorly fitted or top-dose-only effect, or another doubt; inactive = no such curve, though single readings can be large; an effect the other way counts as inactive or inconclusive.

SMILES	KB-V1 cytotox	HT1080-NT tox	HT1080 IDH1KD tx	KB-3-1 tox
CCOc1ccccc1NC(=O)CN1C(=O)CSC(C)C1=O (stereo unspecified)	-	-	-	-
Cc1c(Cl)cccc1-c1ccc(CNCCSc2nnnn2-c2ccccc2)o1	-	.	.	-
Cc1oc2ncn(CC(C)C)c(=O)c2c1C(=O)Nc1cc(F)ccc1F	-	.	.	-
FC(F)(F)c1cccc(N2CCN(Cc3nnc(-c4ccc5c(c4)OCO5)o3)CC2)c1	-	.	.	-
Clc1ccc(C[n+]2csc3ccccc32)cc1	23µM	-	-	-
Cc1ccc(S(=O)(=O)CC(=O)Nc2nc3ccccc3s2)cc1	-	-	-	-
Cc1ccc(N2C(=O)c3cccc4c(N)ccc(c34)C2=O)c2cccnc12	0.58µM	0.021µM	0.0073µM	?
CNc1cccc2c1C(=O)c1ccccc1C2=O	?	-	-	-
CCC(=O)NC(c1ccco1)c1cc(Cl)c2cccnc2c1O (stereo unspecified)	?	?	3.7µM	?
COc1ccc(C2SCCN2C(=S)Nc2cccc(Cl)c2)cc1 (stereo unspecified)	7.3µM	-	-	?
CCCCc1nn2c(=O)cc(COC(=O)c3ccccc3NC(=O)c3cccc(C)c3)nc2s1	-	.	.	-
CCCN1CCc2nc(N3CCN(c4ncccn4)CC3)ncc2C1	-	.	.	-
O=C(c1ccc(Oc2ccc(C(F)(F)F)cc2[N+](=O)[O-])cc1)N1CCOCC1	23µM	-	-	?
CC(=O)[C@@]1(O)C(C)CC2C3C=C(C)C4=Cc5c(cnn5-c5ccccc5)C[C@]4(C)C3C(O)C[C@@]21C (stereo partly specified)	?	4.6µM	21µM	?
O=C(/C=C/c1ccccc1)CC(O)(c1ccccc1)C(F)(F)F (stereo unspecified)	23.1µM	12.6µM	10µM	-
Cc1nnc(N2CCN(C(=O)Nc3cccc(C(F)(F)F)c3)CC2)c2nn(-c3ccccc3)c(C)c12	-	.	.	-
Cc1ccc(NC(=O)CN2C(=O)C3(SCC(=O)N3c3cccc(Cl)c3)c3ccccc32)cc1C (stereo unspecified)	10.3µM	.	.	-
O=C(C1CC1)N1CCc2cc(Br)cc(S(=O)(=O)Nc3ccc(F)c(F)c3)c21	?	.	.	-
Cc1ccc(C)c(C(=O)N2CCC(c3nc4c(nnn4Cc4ccccc4)c(=O)[nH]3)CC2)c1	-	.	.	-
COc1ccccc1-c1cnc(C(O)c2ccc(C(C)(C)C)cc2)[nH]1 (stereo unspecified)	21µM	-	?	?
O=C(NNc1ccccc1Br)C(O)(c1cccc(C(F)(F)F)c1)c1cccc(C(F)(F)F)c1	18.4µM	20.6µM	?	?
Cc1ccc(NC(=O)CSc2nc(NS(=O)(=O)c3ccc(C)cc3)cc(=O)[nH]2)cc1	4.1µM	-	-	-
CC(=O)c1ccc(N2CCN(C(=O)c3cc(-c4ccncc4)nc4ccc(Cl)cc34)CC2)cc1	9.2µM	-	-	-
CSc1nnc(C)c(/C=C/Nc2ccc(F)cc2F)n1	?	?	16.4µM	-
O=C(Cn1cccc1C(=O)c1ccccc1)NCc1ccc(F)cc1	-	-	-	-
SMILES	KB-V1 cytotox	HT1080-NT tox	HT1080 IDH1KD tx	KB-3-1 tox
COC(=O)[C@@]12C[C@@H](CC(=O)NCc3cccc4ccccc34)C(=O)N(Cc3ccccc3)C1=CCC(C)(C)C2	20.6µM	?	?	?
COc1ccccc1C(c1nnnn1CCc1ccccc1)N1CCCCCC1 (stereo unspecified)	16µM	?	?	-
NC(N)=N/N=C/c1ccc(Cl)cc1Cl	?	?	16µM	?
COc1ccc(NC(=O)c2cc(-c3ccc(F)cc3OC(C)C)n[nH]2)cn1	-	?	-	?
N#Cc1cccc(OCCCN2CCC(C(O)(c3ccccc3)c3ccccc3)CC2)c1	23.1µM	?	?	?
c1ccc(-n2cnnc2SCc2nc3ccccc3s2)cc1	21µM	-	-	-
CN(C)S(=O)(=O)c1ccc2nnn(OCC(=O)NC34CC5CC(CC(C5)C3)C4)c2c1	3.7µM	-	-	-
Cc1ccc(C(=O)NNC(=O)C2CCN(c3ncccn3)CC2)cc1	-	-	-	?
Cc1ccccc1-c1cc(-c2ccccc2O)n[nH]1	18µM	?	?	?
Cc1cc(Nc2nc3ccccc3c3nnc(C)n23)ccc1Br	-	.	.	-
Cc1cc(C)nc(SCCCn2c(=O)[nH]c3ccccc32)n1	9.2µM	-	-	-
COc1ccc2c(c1)-c1c(ssc1=S)C(C)(C)N2S(=O)(=O)c1ccc(C)cc1	5.8µM	?	6.51µM	?
COc1ccc(C[C@@H]2OC3(C=CC(=O)C=C3)O[C@H]2Cc2ccc(OC)cc2)cc1	?	5.2µM	1.3µM	2.3µM
c1ccc2c(N3CCOCC3)nc(-c3ccncc3)nc2c1	13µM	-	-[9.24 µM]	?
CCN(CC)S(=O)(=O)c1ccc(NC(=O)CSc2nnc3c(n2)[nH]c2ccccc23)cc1	.	13µM	22µM	.
Cc1ccc(C)c(N2CCN(C(=O)C3CCC(CNS(=O)(=O)c4ccc(Br)s4)CC3)CC2)c1 (stereo unspecified)	-	.	.	-
CCOCCCNC(=O)C(NC(=O)C1CCC(C)CC1)C(C)C (stereo unspecified)	-	.	.	-
Cc1ccc(C)c(S(=O)(=O)NCCc2csc(-c3ccc(Cl)cc3)n2)c1	-	.	.	-
Cc1cc(/C=N/NC(=O)c2ccc(CN3CCOCC3)cc2)c(C)n1-c1ccccc1	16µM	-	-	-
O=C(/C=C/c1ccc(F)cc1)Nc1cc(S(=O)(=O)N2CCOCC2)ccc1N1CCCC1	-	-	-	-
CN(C)c1ccc(N=Nc2nc3ccccc3n2C)cc1	?	-	-	-
O=C(/C=C/c1ccco1)N1CCCC(c2ccccc2)C1 (stereo unspecified)	-	-	-	-
COc1cccc(NC(=O)CC(=O)c2ccc([N+](=O)[O-])cc2)c1	-	-	-	-
C/C(CC1CC(C)(C)OC1=O)=N\NC(N)=S (stereo unspecified)	-	-	-	-
COc1ccc(CNC(=O)Cn2c(SCC(=O)Nc3ccc(OC)cc3)nc3ccccc32)cc1	-	.	.	-
SMILES	KB-V1 cytotox	HT1080-NT tox	HT1080 IDH1KD tx	KB-3-1 tox
CC(C)CCn1c(=O)c2cccnc2n(CC(=O)Nc2ccccc2F)c1=O	-	.	.	-
CCCCn1c(=O)nc2n(-c3ccc(C)cc3)c3ccccc3cc-2c1=O	?	-	-	-
COc1ccc(CC(N)c2csc(NC(=O)c3cc(C(C)(C)C)oc3C)n2)cc1 (stereo unspecified)	-	20.6µM	20.6µM	?
CN(c1cccc(NC(=O)CN(c2cccc(Cl)c2)S(=O)(=O)c2ccc(Cl)cc2)c1)S(C)(=O)=O	18.4µM	-	-	?
Nc1nc(N)c2sc3nc(C(F)(F)F)cc(C(F)(F)F)c3c2n1	18µM	-	-	-
Cc1ccc(C)c(N2CCN(CCCNC(=O)Cn3cccc3C(=O)c3ccccc3C)CC2)c1	?	23µM	23µM	-
COc1ccc([C@H]2[C@H](C(=O)OC(C)(C)C)N3N=Cc4ccccc4C3C23C(=O)c2ccccc2C3=O)cc1OC (stereo partly specified)	8.2µM	-	-	-
OC[C@@H]1CN(Cc2ccc(-c3ccccc3)cc2)C[C@H](n2cnc3c(N4CCOCC4)ncnc32)O1	-	18µM	21µM	-
Cc1ccc(C(C)C)c(OCCNC(=S)Nc2cccc3ccccc23)c1	-	5.6µM	7.9µM	?
COc1ccc(CN2C[C@@H](CO)O[C@@H](n3cnc4c(N5CCN(c6ccccc6)CC5)ncnc43)C2)cc1	-	?	18µM	-

Screening results as filed in PubChem BioAssay.
